Measured values as given in PubChem BioAssay (EPA / NIEHS).
The source made the active and inactive calls. How the source made its calls: active means hit-call score of the fitted dose curve at least 0.9, where 1 is the maximum; inactive means score below 0.9.

Key:
[1] = target: Nuclear respiratory factor 1 (Homo sapiens) (UniProt Q16656); assay: ATG_NRF1_CIS: Attagene CIS-FACTORIAL HepG2 Assay for human Nuclear Respiratory Factor 1 (NRF1) Orphan Gene (AID 2282987); conditions: HepG2 NRF1 cis-element reporter, Attagene multiplex; actives raise or lower the signal
How it was run: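 Multiplexed cis-reporter assay, HepG2 cells, 24 h treatment. Total RNA → oligo(dT) RT → PCR with reporter-specific primers → 6-FAM primer extension → HpaI cut → CE. Bidirectional fit vs DMSO.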

[2] = ATG_NFI_CIS: Attagene CIS-FACTORIAL HepG2 Assay for human Nuclear Factor I (NFI) (AID 2282989); conditions: HepG2 cis-regulatory reporter, NFI response element transcription; actives raise or lower the signal
How it was run: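 Read-out: reporter mRNA via RT-PCR plus capillary electrophoresis with fluorescence detection. Transiently transfected HepG2 (endogenous TF activity on cis promoters), 24 h compound exposure; gain or loss of signal fitted against DMSO.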

[3] = target: Myc proto-oncogene protein (Homo sapiens) (UniProt P01106); assay: ATG_Myc_CIS: Attagene CIS-FACTORIAL HepG2 Assay for human Myelocytomatosis (Myc) Proto-Oncogene Transcription Factor (AID 2282990); conditions: HepG2, Attagene cis-reporter transcription factor activity; actives raise or lower the signal
How it was run: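 HepG2 cells transiently transfected with multiple cis-promoter-driven reporter transcription units, so endogenous TF activity is read. After 24 h compound exposure, reporter mRNA was quantified by RT-PCR, 6-FAM labelling, HpaI digestion and capillary electrophoresis; bidirectional fit versus DMSO.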

[4] = ATG_NF_kB_CIS: Attagene CIS-FACTORIAL HepG2 Assay for human Nuclear Factor Kappa B (NF-kB) (AID 2282991); conditions: HepG2 Attagene cis-factorial NF-kB reporter mRNA; actives raise or lower the signal
How it was run: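 Transient MRTU transfection of human HepG2 liver cells → 24 h chemical exposure → total RNA, oligo(dT) RT → PCR, 6-FAM primer extension, HpaI digest 2 h 37 C → CE fragment analysis. Bidirectional fitting, DMSO negative control.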

[5] = ATG_NRF2_ARE_CIS: Attagene CIS-FACTORIAL HepG2 Assay for human Nuclear Factor Erythroid 2 Related Factor 2 (NFR2) response to Antioxidant Response Elements (ARE) (AID 2282992); conditions: HepG2 Attagene ARE/NRF2 reporter, transcription factor activity; actives raise or lower the signal;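 on AC50: reporter mRNA level measured by RT-PCR and capillary electrophoresis fluorescence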
How it was run: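 Multiplexed reporter mRNA profiling in HepG2 after a 24 h chemical exposure. Curves fitted in both directions relative to DMSO negative control.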

[6] = ATG_Oct_MLP_CIS: Attagene CIS-FACTORIAL HepG2 Assay for human Octamer-Binding Transcription Factor (Oct) (AID 2282993); conditions: HepG2 Attagene cis-factorial Oct reporter, mRNA; actives raise or lower the signal
How it was run: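 Read-out: reporter mRNA via RT-PCR plus capillary electrophoresis of 6-FAM-labelled fragments. Transiently transfected HepG2, 24 h exposure, endogenous TF activity on cis elements. Gain or loss of signal fitted relative to DMSO.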

[7] = target: Cellular tumor antigen p53 (Homo sapiens) (UniProt P04637); assay: ATG_p53_CIS: Attagene CIS-FACTORIAL HepG2 Assay for human p53 Transcription Factor (AID 2282994); conditions: HepG2 p53 cis-element reporter, Attagene mRNA; actives raise or lower the signal
How it was run: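 Multiplexed reporter mRNA assay in human HepG2 liver cells; cis-regulated units report endogenous factor activity. Values come from bidirectional curve fitting against DMSO negative control after 24 h treatment.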

Measured: AC50

Chain of Myc proto-oncogene protein (Homo sapiens) (P01106 whole entry, looked up): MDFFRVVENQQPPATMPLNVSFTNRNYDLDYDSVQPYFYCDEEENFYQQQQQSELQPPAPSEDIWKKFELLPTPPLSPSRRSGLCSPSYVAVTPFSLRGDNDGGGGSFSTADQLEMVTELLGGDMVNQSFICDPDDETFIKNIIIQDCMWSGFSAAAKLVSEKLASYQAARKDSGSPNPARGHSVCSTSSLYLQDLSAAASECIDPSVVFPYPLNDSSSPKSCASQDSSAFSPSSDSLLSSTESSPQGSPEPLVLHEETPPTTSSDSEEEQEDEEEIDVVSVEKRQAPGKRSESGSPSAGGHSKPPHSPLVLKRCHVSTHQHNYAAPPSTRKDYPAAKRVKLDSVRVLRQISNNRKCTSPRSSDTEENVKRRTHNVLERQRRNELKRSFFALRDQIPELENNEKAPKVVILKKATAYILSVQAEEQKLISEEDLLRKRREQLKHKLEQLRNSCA
Chain of Nuclear respiratory factor 1 (Homo sapiens) (Q16656 whole entry, looked up): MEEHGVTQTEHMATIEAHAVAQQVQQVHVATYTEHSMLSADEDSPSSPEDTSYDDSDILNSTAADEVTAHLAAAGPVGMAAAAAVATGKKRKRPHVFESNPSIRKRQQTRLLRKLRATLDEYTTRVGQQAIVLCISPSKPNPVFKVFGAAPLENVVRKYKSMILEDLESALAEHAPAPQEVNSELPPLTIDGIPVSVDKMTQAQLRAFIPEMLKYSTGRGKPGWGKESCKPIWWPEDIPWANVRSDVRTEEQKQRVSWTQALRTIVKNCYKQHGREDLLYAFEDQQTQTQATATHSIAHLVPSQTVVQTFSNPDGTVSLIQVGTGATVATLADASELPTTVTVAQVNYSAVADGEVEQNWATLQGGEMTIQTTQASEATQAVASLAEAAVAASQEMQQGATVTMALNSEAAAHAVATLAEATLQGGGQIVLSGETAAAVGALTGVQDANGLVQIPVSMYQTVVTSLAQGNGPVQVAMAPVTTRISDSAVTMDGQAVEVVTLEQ
Chain of Cellular tumor antigen p53 (Homo sapiens) (P04637 whole entry, looked up): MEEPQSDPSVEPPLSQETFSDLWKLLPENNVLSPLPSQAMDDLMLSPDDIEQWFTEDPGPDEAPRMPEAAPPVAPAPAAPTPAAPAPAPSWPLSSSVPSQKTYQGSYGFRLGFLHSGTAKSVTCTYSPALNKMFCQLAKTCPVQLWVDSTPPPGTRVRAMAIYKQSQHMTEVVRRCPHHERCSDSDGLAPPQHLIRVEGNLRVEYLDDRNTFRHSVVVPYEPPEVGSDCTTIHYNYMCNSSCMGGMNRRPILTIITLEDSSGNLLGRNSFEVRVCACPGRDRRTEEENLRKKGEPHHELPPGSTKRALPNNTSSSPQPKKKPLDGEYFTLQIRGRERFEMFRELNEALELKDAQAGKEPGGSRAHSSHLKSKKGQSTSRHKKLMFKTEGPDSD

CNC(=C[N+](=O)[O-])NCCSCc1ccc(CN(C)C)o1
not listed: [6] | [7]
inactive: all other assays above

C=C(C)C(=O)OCCOCCOC(=O)C(=C)C
not listed: [7]
inactive: all other assays above

O=C1OCc2ccccc21
not listed: [7]
inactive: all other assays above

CC12CCC(C1)C(C)(C)C2O (centres undefined)
inactive: all assays above

CCCCOCCOCCOCCO
inactive: all assays above

CC(C)N1C(=O)c2ccccc2C1=O
inactive: all assays above

CC(=O)OC(C)(C)C
inactive: all assays above

C=CCOC(=O)/C=C\C(=O)OCC=C
active: [4] 15.8 µM | [5] 6.75 µM | [7] 156 µM
inactive: all other assays above

C=C(C)CCCC(C)CCO (centres undefined)
active: [5] 59.7 µM
inactive: all other assays above

CCCCCCCCCCCCN1CCOCC1
active: [1] 59.8 µM | [5] 33.4 µM | [6] 45.4 µM
inactive: all other assays above

CCCCCCCCOC(C)=O
inactive: all assays above

C=C1CC[C@H]2O[C@]2(C)CC[C@@H]2[C@@H]1CC2(C)C
inactive: all assays above

CCCCCCOc1ccc(O)cc1
active: [5] 18.7 µM | [6] 33.4 µM
inactive: all other assays above

Cc1cc(O)c2c(c1)C(=O)c1cc(O)cc(O)c1C2=O
inactive: [1] | [3] | [7]
active: [2] 8.34 µM | [4] 17.4 µM | [5] 4.77 µM | [6] 8.59 µM

CC(=O)Nc1cc(S(=O)(=O)O)cc2cc(S(=O)(=O)O)c(N=Nc3ccccc3)c(O)c12
inactive: all assays above

CCCCCCCCCCCCCCCCCC(=O)OCCCCCCCCCCCCCC(C)C
inactive: all assays above

CCCCCCCCCCOC(=O)c1ccccc1C(=O)OCCCCCCCC
inactive: all assays above

CCOC(=O)C(=O)OCC
inactive: all assays above

CN(C)CCC=C1c2ccccc2CCc2ccccc21
active: [4] 13.4 µM | [5] 33.4 µM | [6] 24.6 µM | [7] 23.1 µM
inactive: [1] | [2] | [3]

CC(C)OB(OC(C)C)OC(C)C
inactive: all assays above

CCC(C)COC(=O)CC(C)C (centres undefined)
inactive: all assays above

CCCCCCOC(C)=O
inactive: all assays above

C=C(C)C(=O)OCCC(C)OC(=O)C(=C)C (centres undefined)
inactive: all assays above

CC(C)(O)CCc1ccccc1
inactive: all assays above

CCCc1ccc(O)cc1
active: [5] 36 µM
inactive: all other assays above

C=C(C)C(=O)OCCC[Si](OC)(OC)OC
inactive: all assays above

CCC(C)(C)c1cc(O)c(C(C)(C)CC)cc1O
active: [1] 12.3 µM | [2] 5.78 µM | [4] 60.4 µM | [5] 3.81 µM | [7] 33.4 µM
inactive: [3] | [6]

CCCCCC(=O)O[C@]1(C(C)=O)CC[C@H]2[C@@H]3CCC4=CC(=O)CC[C@]4(C)[C@H]3CC[C@@]21C
active: [1] 8.32 µM | [5] 12.6 µM
inactive: all other assays above

OCCCO
inactive: all assays above
